Only some compounds are listed: those with a hit (about 2.3% of all), similar ones and a draw of the others.
M1 PAM parental = M1 PAM counterscreen hit in parental CHO-K1 cells. ATP EC20, Fluo-8 calcium fluorescence; 0% at ATP EC20, 100% at ATP max. activation, % at 3 µM. 360,000 compounds, 0.02% hits;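 active = activation above the run cutoff, the mean activation of all test compounds plus 3 SD, cut at about 40% in these data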;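 also: peak over basal fluorescence ratio in a 140 s read after ATP addition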
CHO-K1 Ca antag = counter-screen for M1 antagonists: effect in parental CHO-K1 cells | ATP-induced calcium, Fluo-8 fluorescence | inhibition, % at 3 µM | 360,000 compounds, 0.6% hits | AID 602250;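 active = inhibition above a per-plate cutoff, the plate's mean sample inhibition plus 3 SD, cut at about 24% in these data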;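 also: 0% = DMSO plus EC80 ATP and 100% = DMSO alone without ATP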
CHRM1 agonist = human M1 muscarinic receptor agonism; CHO-K1 hM1, Fluo-8 calcium fluorescence, agonist mode; 0% DMSO, 100% acetylcholine EC100; P11229; activation, % at 3 µM; 360,000 compounds, 0.33% hits; AID 588814;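 active = activation above the run's mean compound activation plus 3 SD, cut at about 16% in these data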;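 also: peak over basal fluorescence ratio within a 140 s kinetic read after compound addition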
Target sequence (P11229 whole entry, looked up): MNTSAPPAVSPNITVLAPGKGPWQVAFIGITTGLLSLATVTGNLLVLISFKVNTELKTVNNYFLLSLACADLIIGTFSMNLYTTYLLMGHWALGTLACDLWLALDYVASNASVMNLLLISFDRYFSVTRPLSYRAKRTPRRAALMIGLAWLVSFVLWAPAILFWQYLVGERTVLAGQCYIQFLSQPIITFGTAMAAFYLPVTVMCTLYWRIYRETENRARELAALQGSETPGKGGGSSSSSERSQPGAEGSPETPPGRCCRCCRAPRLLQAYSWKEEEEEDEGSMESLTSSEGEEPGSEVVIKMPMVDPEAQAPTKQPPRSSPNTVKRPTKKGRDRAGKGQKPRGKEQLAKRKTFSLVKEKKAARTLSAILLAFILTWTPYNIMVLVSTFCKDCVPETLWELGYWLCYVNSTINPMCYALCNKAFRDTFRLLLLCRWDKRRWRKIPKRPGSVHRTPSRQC
M1 antag = human CHRM1 antagonism. P11229. CHO-K1 hM1, Fluo-8 calcium fluorescence, ACh EC80 antagonist. inhibition, % at 3 µM. 360,000 compounds, 1.3% hits. AID 588852;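 active = percent inhibition above its own plate's cutoff, namely the mean of that plate's compound wells plus 3 SD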;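 also: peak over basal fluorescence ratio during 140 s after agonist addition; 0% = ACh EC80 plus DMSO and 100% = DMSO alone without agonist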
M1 ag parental = M1 agonist counterscreen hit in parental CHO-K1 cells; Fluo-8 calcium fluorescence; scaled to maximal ATP response, vehicle zero; activation, % at 3 µM; 360,000 compounds, 0.48% hits; AID 602248; in the data active = activation above about 15%;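 also: untransfected CHO-K1 host cells lacking M1 receptor as counterscreen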
M1 PAM = positive allosteric modulators of human M1 muscarinic receptor | P11229 | CHO-K1 hM1, Fluo-8 calcium fluorescence, ACh EC20; 0% = ACh EC20, 100% = maximal ACh | activation, % at 3 µM | 360,000 compounds, 0.088% hits | AID 588819; in the data active = activation above about 19%, passing the limit was not always enough
Starred values were filed as active, the others as inactive; nt = no result shown.

SMILES	M1 PAM parental	CHO-K1 Ca antag	CHRM1 agonist	M1 antag	M1 ag parental	M1 PAM
CCOC(=O)C(=C1Nc2ccccc2N1)n1c(-c2cccnc2)nc2ccccc21	14	-7	nt	nt	1	nt
COc1ccc(N(C)S(=O)(=O)c2cccc(C(=O)Nc3nc4ccccc4[nH]3)c2)cc1	-13	-7	-4	34*	8	-15
Cc1cc(NC(=O)CSc2nnc(-c3ccncc3)n2N)ccc1Br	-6	18	-5	-4	1	6
COc1ccc(Cc2c(C(C)(C)C)nc3cc(C)c(Br)c(C)n23)c(C)c1	21	-12	nt	nt	0	nt
CCc1ccc(Nc2n[n+](-c3ccccc3)c(-c3c(Cl)cccc3Cl)s2)cc1	-3	8	19*	49*	21*	-26
Cc1ccc(C)c(NC(=O)C2CCCN2/C=C/C(=O)C(F)(F)F)c1 (stereo not drawn)	-6	26*	-3	4	0	0
Nc1cc(C(=O)OCC(=O)NNC(=O)c2cccs2)ccc1Cl	-32	9	-1	2	0	-4
O=C(NCc1ccccc1)C(c1ccccc1)N(Cc1ccc2c(c1)OCO2)C(=O)Cc1cccs1 (stereo not drawn)	4	6	1	45*	4	-15
CCN1CCN(CCNC(=O)c2ccc3c(c2)N(Cc2ccc(F)cc2)C(=O)/C(=C/c2ccccc2)S3)CC1	23	-12	-6	4	2	-7
O=C(Nc1ccc(OC(F)(F)F)cc1)Nc1cccnc1	-2	0	1	-3	4	3
Cc1ccc(OCCOC(=O)C2CCN(S(=O)(=O)c3ccc(C)c(C)c3)CC2)cc1	4	-10	-1	-11	1	9
O=C(O)C(Cc1ccc(Cl)cc1)NS(=O)(=O)c1ccc(Cl)cc1 (stereo not drawn)	9	-16	-5	2	1	4
O=S1(=O)N=C(N2CCCc3ccccc32)c2ccccc21	5	-10	-5	-1	0	0
CCc1ccc(Nc2n[n+](-c3ccccc3)c(-c3ccc(N(CC)CC)cc3)s2)cc1	6	18	9	39*	14	-13
CCN(CC)S(=O)(=O)c1cc(NC(=O)c2cc(-c3ccccn3)nc3ccccc23)ccc1C	10	-1	-1	30	5	-8
Cc1cc(=O)n2nc(N3CCCC(C(=O)N4CCc5ccccc54)C3)sc2n1 (stereo not drawn)	-5	5	-6	97*	-1	-23
NCCCCCc1nnc(SCc2cccc(Cl)c2)o1	12	-1	-6	30*	0	-25
COc1ccccc1-c1noc(-c2ccccc2C(=O)Nc2ccccc2)n1	1	1	-1	-9	2	-13
Cc1cc(C)cc(OCC(=O)Nc2ccc(N3CCCC3)cc2)c1	0	-10	-12	56*	0	-36
N#C/C(=C\Nc1ccc(Cl)cc1)S(=O)(=O)c1ccccn1	-18	10	-6	-7	0	7
CN(CC1CCCN(CCc2ccc(Cl)cc2)C1)C(=O)C(=O)c1ccco1 (stereo not drawn)	-4	0	-5	44*	0	-19
CCCn1nnc(NC(=O)c2ccc([N+](=O)[O-])cc2Cl)n1	23	-1	-11	-3	15*	11
CCOC(=O)c1c(C)nc2sc(C(=O)Nc3ccc(OC)cc3)c(N)c2c1-c1ccc(OC)cc1	-6	14	-2	13	0	-4
O=C(Nc1ccc(N2CCN(C(=O)c3ccccc3)CC2)cc1)c1ccc2c(c1)OCCO2	-13	11	3	15	16*	-11
Cc1cc2c(cc3c(=O)n(CC(=O)NCCCN4CC(C)CC(C)C4)ncn32)s1 (stereo not drawn)	-2	-1	-14	-20	0	4
SMILES	M1 PAM parental	CHO-K1 Ca antag	CHRM1 agonist	M1 antag	M1 ag parental	M1 PAM
CC12CN(C(=O)c3ccccc3Br)CC(C)(CN(C(=O)c3ccccc3Br)C1)C2=O	14	-13	-2	1	0	2
O=C(NCC(=O)N1CCN(C/C=C/c2ccccc2)CC1)c1ccc(Br)cc1	7	-20	18*	33*	2	-15
COc1ccccc1/C=C/CN1CCCC(CO)(Cc2cccc(Cl)c2)C1 (stereo not drawn)	-16	12	0	56*	3	-17
CC1(C)C(=O)Nc2ccccc2N1C(=O)COC(=O)c1ccc(Cl)c(S(=O)(=O)NCc2ccccc2)c1	5	15	1	30*	3	-12
O=C(Nc1nnc(-c2ccccc2Cl)o1)c1ccco1	5	-1	-4	0	0	3
Nc1nnn(CC(=O)N/N=C/c2ccc(Cl)cc2Cl)n1	0	-5	-2	-7	0	-2
CCC1Sc2ccc(S(=O)(=O)Nc3ccc(OC)cc3)cc2NC1=O (stereo not drawn)	13	-4	15	8	18*	-1
CCCCN(CC)CCNC(=O)c1cc2c(-c3ccccc3F)nn(C)c2s1	16	-13	-7	-25	1	28*
CC(Oc1ccc(F)cc1)C(=O)Nc1ccc(S(=O)(=O)NC2=NCCCCC2)cc1 (stereo not drawn)	-11	2	24*	-4	5	3
O=C(COC(=O)c1ccc(Br)o1)NC1CCCc2ccccc21 (stereo not drawn)	-7	-7	-5	-1	0	5
COc1ccc(N(CC(=O)N2c3ccccc3CC2C)S(=O)(=O)c2c(C)nn(C)c2C)cc1 (stereo not drawn)	-5	18	-7	28*	6	-10
Nc1nc(N2CCCCC2)nc2ccccc12	-7	10	-4	26	0	-10
Cc1ccc(NS(=O)(=O)c2ccc(C(=O)NCc3ccncc3)cc2)cc1	6	5	18*	2	15*	5
Cc1noc(C)c1C(=O)Nc1nccs1	2	-9	-4	4	1	2
Cn1c(CSCc2ccc(F)cc2)nnc1SCC(=O)Nc1cccc(C(=O)O)c1	17	-10	-2	-12	2	11
COc1ccccc1OC(C)C(=O)Nc1nc(-c2ccc(S(=O)(=O)N3CCOCC3)cc2)cs1 (stereo not drawn)	24	-1	2	9	3	-1
O=C(c1cccs1)N1CCN(C2CCN(Cc3ccccc3)CC2)CC1	16	-2	-6	39*	1	-20
Fc1ccc(-n2cc(-c3ccccc3)c3c(N4CCOCC4)ncnc32)cc1	-4	-5	-2	33*	5	-10
COc1ccc(Nc2nnc(-c3ccc(O)cc3)c3ccccc23)cc1	5	-5	-6	59*	-1	-24
